Paper PMC5540273 (PLoS ONE, 2017)

Tests used:
Conditions in all cases: concentration: 1 μM, replicates: in singlicate; n = 1
MET = system: MET
MINK = system: T1, MINK
T1 construct: gene MINK1

MKK7 = system: MKK7
MKNK1 = system: MKNK1
MKNK2 = system: MKNK2
MLCK = system: T2, MLCK
T2 construct: gene MYLK3

MLK1 = system: T3, MLK1
T3 construct: gene MAP3K9

MLK2 = system: MLK2
MLK3 = system: MLK3
MRCKA = system: MRCKA
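Note: KINOMEscan kinase panel screen.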

In the case of `CCc1nc(-c2cccc(C)c2)c(-c2ccncc2)s1`, the “%Inh” value (MET) is reported as 4%, the “%Inh” value (MINK) is reported as 50% and the “%Inh” value (MKK7) is reported as 0%. The “%Inh” value (MKNK1) was 0%, the “%Inh” value (MKNK2) was 16% and the “%Inh” value (MLCK) was 6%. The “%Inh” value (MLK1) was 0%, the “%Inh” value (MLK2) was 0% and the “%Inh” value (MLK3) was 17%. For the same compound, the “%Inh” value (MRCKA) was 0%.

For `C[C@@H]1CC[C@H](C(=O)NC2CCCCC2)CN1c1cc(-c2ccc3c(N)n[nH]c3c2)nc(N)n1` [GSK2291363], the “%Inh” value (MET) was 0%, the “%Inh” value (MINK) was 12% and the “%Inh” value (MKK7) was 0%. For the same compound, the “%Inh” value (MKNK1) was 12%, the “%Inh” value (MKNK2) was 18% and the “%Inh” value (MLCK) was 0%. For the same compound, the “%Inh” value (MLK1) was 4%, the “%Inh” value (MLK2) was 0% and the “%Inh” value (MLK3) was 32%. For the same compound, the “%Inh” value (MRCKA) was 15%.

`O=C1NC(=O)C(c2ccccc2)=C1Nc1cccc(O)c1` [SB-390534] was tested, and the “%Inh” value (MET) was 0%, the “%Inh” value (MINK) was 22% and the “%Inh” value (MKK7) was 0%. The “%Inh” value (MKNK1) was 0%, the “%Inh” value (MKNK2) was 21% and the “%Inh” value (MLCK) was 0%. The “%Inh” value (MLK1) was 0%, the “%Inh” value (MLK2) was 0% and the “%Inh” value (MLK3) was 6%. The “%Inh” value (MRCKA) was 0%.

For `CN1C(=O)C(Nc2ccccc2)=C(c2ccccc2)C1=O` [SB-300079], the “%Inh” value (MET) was 0%, the “%Inh” value (MINK) was 17% and the “%Inh” value (MKK7) was 20%. For the same compound, the “%Inh” value (MKNK1) was 0%, the “%Inh” value (MKNK2) was 0% and the “%Inh” value (MLCK) was 9%. The “%Inh” value (MLK1) was 0%, the “%Inh” value (MLK2) was 34% and the “%Inh” value (MLK3) was 0%. For the same compound, the “%Inh” value (MRCKA) was 6%.

In the case of `COc1cccc(C2=C(Nc3cccc(C(=O)O)c3)C(=O)NC2=O)c1` [SB-390770], the “%Inh” value (MET) is reported as 0%, the “%Inh” value (MINK) is reported as 7% and the “%Inh” value (MKK7) is reported as 15%. For the same compound, the “%Inh” value (MKNK1) was 2%, the “%Inh” value (MKNK2) was 0% and the “%Inh” value (MLCK) was 0%. For the same compound, the “%Inh” value (MLK1) was 0%, the “%Inh” value (MLK2) was 47% and the “%Inh” value (MLK3) was 45%. The “%Inh” value (MRCKA) was 17%.

With `COc1cc2ncn(-c3cc(OCc4ccc(S(C)(=O)=O)cc4)c(C(N)=O)s3)c2cc1OC` [GW869979] the “%Inh” value (MET) was 9%, the “%Inh” value (MINK) was 38% and the “%Inh” value (MKK7) was 6%. For the same compound, the “%Inh” value (MKNK1) was 0%, the “%Inh” value (MKNK2) was 12% and the “%Inh” value (MLCK) was 0%. For the same compound, the “%Inh” value (MLK1) was 4%, the “%Inh” value (MLK2) was 0% and the “%Inh” value (MLK3) was 0%. For the same compound, the “%Inh” value (MRCKA) was 0%.

`CCn1c(-c2nonc2N)nc2ccccc21` [SB-693162/GW549034] was tested, and the “%Inh” value (MET) was 14%, the “%Inh” value (MINK) was 36% and the “%Inh” value (MKK7) was 0%. The “%Inh” value (MKNK1) was 0%, the “%Inh” value (MKNK2) was 59% and the “%Inh” value (MLCK) was 2%. For the same compound, the “%Inh” value (MLK1) was 0%, the “%Inh” value (MLK2) was 10% and the “%Inh” value (MLK3) was 0%. The “%Inh” value (MRCKA) was 0%.

In the case of `Cc1cccc(-c2cc(-c3c[nH]nc3-c3ccccn3)ccn2)c1` [GW679395], the “%Inh” value (MET) is reported as 0%, the “%Inh” value (MINK) is reported as 38% and the “%Inh” value (MKK7) is reported as 3%. The “%Inh” value (MKNK1) was 0%, the “%Inh” value (MKNK2) was 2% and the “%Inh” value (MLCK) was 0%. The “%Inh” value (MLK1) was 0%, the “%Inh” value (MLK2) was 0% and the “%Inh” value (MLK3) was 0%. For the same compound, the “%Inh” value (MRCKA) was 9%.

For `Nc1ncnc2c1ncn2-c1ccc(Cl)cc1` [AH2635], the “%Inh” value (MET) was 0%, the “%Inh” value (MINK) was 0% and the “%Inh” value (MKK7) was 0%. The “%Inh” value (MKNK1) was 26%, the “%Inh” value (MKNK2) was 24% and the “%Inh” value (MLCK) was 0%. For the same compound, the “%Inh” value (MLK1) was 0%, the “%Inh” value (MLK2) was 18% and the “%Inh” value (MLK3) was 15%. For the same compound, the “%Inh” value (MRCKA) was 0%.

For `OCCCNc1nccc(-c2c(-c3cccc(C(F)(F)F)c3)nn3cc(C(F)(F)F)ccc23)n1` [GW630813], the “%Inh” value (MET) was 0%, the “%Inh” value (MINK) was 0% and the “%Inh” value (MKK7) was 15%. For the same compound, the “%Inh” value (MKNK1) was 0%, the “%Inh” value (MKNK2) was 0% and the “%Inh” value (MLCK) was 0%. For the same compound, the “%Inh” value (MLK1) was 0%, the “%Inh” value (MLK2) was 0% and the “%Inh” value (MLK3) was 0%. For the same compound, the “%Inh” value (MRCKA) was 0%.

With `COC(=O)c1c(-c2ccccc2)c2cc(C)ccc2c(=O)n1Cc1ccccc1` the “%Inh” value (MET) was 0%, the “%Inh” value (MINK) was 0% and the “%Inh” value (MKK7) was 0%. The “%Inh” value (MKNK1) was 0%, the “%Inh” value (MKNK2) was 0% and the “%Inh” value (MLCK) was 0%. For the same compound, the “%Inh” value (MLK1) was 0%, the “%Inh” value (MLK2) was 0% and the “%Inh” value (MLK3) was 0%. The “%Inh” value (MRCKA) was 0%.

In the case of `Cn1c(=O)c(F)c(Nc2ccc(I)cc2F)c2c(=O)n(OC[C@H](O)CO)cnc21`, the “%Inh” value (MET) is reported as 12%, the “%Inh” value (MINK) is reported as 0% and the “%Inh” value (MKK7) is reported as 0%. For the same compound, the “%Inh” value (MKNK1) was 4%, the “%Inh” value (MKNK2) was 0% and the “%Inh” value (MLCK) was 0%. For the same compound, the “%Inh” value (MLK1) was 19%, the “%Inh” value (MLK2) was 25% and the “%Inh” value (MLK3) was 9%. The “%Inh” value (MRCKA) was 20%.

`Cc1c(Cn2c(C)nn3c(=O)cc(N4CCO[C@H](C)C4)nc23)cccc1C(F)(F)F` [GSK2373690] was tested, and the “%Inh” value (MET) was 0%, the “%Inh” value (MINK) was 0% and the “%Inh” value (MKK7) was 0%. The “%Inh” value (MKNK1) was 3%, the “%Inh” value (MKNK2) was 9% and the “%Inh” value (MLCK) was 9%. For the same compound, the “%Inh” value (MLK1) was 0%, the “%Inh” value (MLK2) was 14% and the “%Inh” value (MLK3) was 3%. For the same compound, the “%Inh” value (MRCKA) was 0%.

`CCn1c(-c2ccoc2)nc2cnccc21` [SB-733887] was tested, and the “%Inh” value (MET) was 0%, the “%Inh” value (MINK) was 0% and the “%Inh” value (MKK7) was 33%. For the same compound, the “%Inh” value (MKNK1) was 13%, the “%Inh” value (MKNK2) was 17% and the “%Inh” value (MLCK) was 0%. For the same compound, the “%Inh” value (MLK1) was 0%, the “%Inh” value (MLK2) was 0% and the “%Inh” value (MLK3) was 3%. For the same compound, the “%Inh” value (MRCKA) was 1%.

`Cc1ccccc1COc1cc(-n2cnc3cc(Cl)ccc32)sc1C(N)=O` [GW813349] was tested, and the “%Inh” value (MET) was 24%, the “%Inh” value (MINK) was 35% and the “%Inh” value (MKK7) was 0%. The “%Inh” value (MKNK1) was 2%, the “%Inh” value (MKNK2) was 0% and the “%Inh” value (MLCK) was 0%. For the same compound, the “%Inh” value (MLK1) was 11%, the “%Inh” value (MLK2) was 9% and the “%Inh” value (MLK3) was 0%. For the same compound, the “%Inh” value (MRCKA) was 29%.

With `Nc1ncnc2c1ncn2-c1cccc(F)c1` [SKF-97560] the “%Inh” value (MET) was 18%, the “%Inh” value (MINK) was 9% and the “%Inh” value (MKK7) was 29%. For the same compound, the “%Inh” value (MKNK1) was 0%, the “%Inh” value (MKNK2) was 32% and the “%Inh” value (MLCK) was 18%. The “%Inh” value (MLK1) was 5%, the “%Inh” value (MLK2) was 30% and the “%Inh” value (MLK3) was 10%. The “%Inh” value (MRCKA) was 0%.

With `Cc1nnc(-c2ccc(C)c(-c3ccc(C(=O)O)cc3)c2)o1` [GW608005] the “%Inh” value (MET) was 0%, the “%Inh” value (MINK) was 0% and the “%Inh” value (MKK7) was 13%. The “%Inh” value (MKNK1) was 0%, the “%Inh” value (MKNK2) was 0% and the “%Inh” value (MLCK) was 0%. The “%Inh” value (MLK1) was 0%, the “%Inh” value (MLK2) was 0% and the “%Inh” value (MLK3) was 0%. For the same compound, the “%Inh” value (MRCKA) was 0%.
